Results from paper PMC7862700, “An all-to-all approach to the identification of sequence-specific readers for epigenetic DNA modifications on cytosine”.

What was measured:
Assay in all cases: DAPPL (digital affinity profiling via proximity ligation, sequencing); 10 mM Tris-HCl pH 7.5, 50 mM NaCl, 1 mM DTT, 4% glycerol, room temperature, 30 min; GST-TFs on glutathione beads, 16-mer random dsDNA library, 0.1% formaldehyde crosslink after washing; high values mean tight binding
FLI1 = target: T1, FLI1 (Homo sapiens, UniProt Q01543 1-452); settings: protein: recombinant; tags: N-terminal GST; dsDNA, one strand shown
T1 sequence: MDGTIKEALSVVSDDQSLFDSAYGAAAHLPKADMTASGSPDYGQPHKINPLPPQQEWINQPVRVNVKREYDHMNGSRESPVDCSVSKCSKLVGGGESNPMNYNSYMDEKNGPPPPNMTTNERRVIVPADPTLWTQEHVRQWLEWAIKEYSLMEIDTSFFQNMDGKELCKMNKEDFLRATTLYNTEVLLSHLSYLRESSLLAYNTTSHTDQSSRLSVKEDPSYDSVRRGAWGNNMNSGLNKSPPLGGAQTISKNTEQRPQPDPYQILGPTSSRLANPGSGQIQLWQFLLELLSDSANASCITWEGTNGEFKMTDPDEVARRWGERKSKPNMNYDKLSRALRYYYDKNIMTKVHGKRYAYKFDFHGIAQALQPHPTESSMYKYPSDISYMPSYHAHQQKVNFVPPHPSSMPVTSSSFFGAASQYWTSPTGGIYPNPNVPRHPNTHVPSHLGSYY
Method in brief: (§1)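 Pools were built from human transcription factors expressed in yeast as GST fusions, captured on glutathione beads and DNA-barcoded, along with a tag-only sample. Incubation with 200 nmole of a 16-mer random double-stranded DNA library lasted 30 min at room temperature in Tris/NaCl/DTT/glycerol buffer, and was followed by washing, 0.1% formaldehyde crosslinking, proximity ligation, PCR amplification and Illumina NextSeq500 sequencing. Binding signal is the quotient of each hexamer's read frequency for a factor and its frequency for the tag-only sample.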

ELK1 = target: T2, ELK1 (Homo sapiens, UniProt P19419 1-428); settings: protein: recombinant; tags: N-terminal GST; dsDNA, one strand shown
T2 sequence: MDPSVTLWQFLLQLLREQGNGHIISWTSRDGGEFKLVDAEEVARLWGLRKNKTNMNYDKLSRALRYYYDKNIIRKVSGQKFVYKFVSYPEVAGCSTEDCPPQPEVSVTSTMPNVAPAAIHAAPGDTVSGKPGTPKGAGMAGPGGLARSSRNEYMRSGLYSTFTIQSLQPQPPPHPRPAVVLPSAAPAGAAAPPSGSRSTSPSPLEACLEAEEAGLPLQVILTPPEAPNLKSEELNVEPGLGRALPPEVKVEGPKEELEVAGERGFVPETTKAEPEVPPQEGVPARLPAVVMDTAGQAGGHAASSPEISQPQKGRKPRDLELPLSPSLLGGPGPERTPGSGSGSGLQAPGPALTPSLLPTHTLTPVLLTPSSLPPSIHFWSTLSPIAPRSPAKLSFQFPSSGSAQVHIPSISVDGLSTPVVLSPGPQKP
Method in brief: as §1

GABPA = target: T3, GABPA (Homo sapiens, UniProt Q06546 1-454); settings: protein: recombinant; tags: N-terminal GST; dsDNA, one strand shown
T3 sequence: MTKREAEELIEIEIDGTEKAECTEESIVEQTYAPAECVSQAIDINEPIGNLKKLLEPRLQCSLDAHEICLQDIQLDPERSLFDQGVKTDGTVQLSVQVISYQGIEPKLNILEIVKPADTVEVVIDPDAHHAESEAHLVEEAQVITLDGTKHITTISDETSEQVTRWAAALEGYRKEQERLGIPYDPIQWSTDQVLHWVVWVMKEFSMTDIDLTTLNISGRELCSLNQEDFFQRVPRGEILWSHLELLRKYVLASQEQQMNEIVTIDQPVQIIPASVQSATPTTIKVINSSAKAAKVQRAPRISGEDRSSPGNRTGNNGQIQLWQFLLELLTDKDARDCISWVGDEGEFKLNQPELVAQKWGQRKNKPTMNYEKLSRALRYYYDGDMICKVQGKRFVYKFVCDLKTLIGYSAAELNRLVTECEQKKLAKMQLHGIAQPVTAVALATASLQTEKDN
Method in brief: as §1

ERG = target: T4, ERG (Homo sapiens, UniProt P11308 1-479); settings: protein: recombinant; tags: N-terminal GST; dsDNA, one strand shown
T4 sequence: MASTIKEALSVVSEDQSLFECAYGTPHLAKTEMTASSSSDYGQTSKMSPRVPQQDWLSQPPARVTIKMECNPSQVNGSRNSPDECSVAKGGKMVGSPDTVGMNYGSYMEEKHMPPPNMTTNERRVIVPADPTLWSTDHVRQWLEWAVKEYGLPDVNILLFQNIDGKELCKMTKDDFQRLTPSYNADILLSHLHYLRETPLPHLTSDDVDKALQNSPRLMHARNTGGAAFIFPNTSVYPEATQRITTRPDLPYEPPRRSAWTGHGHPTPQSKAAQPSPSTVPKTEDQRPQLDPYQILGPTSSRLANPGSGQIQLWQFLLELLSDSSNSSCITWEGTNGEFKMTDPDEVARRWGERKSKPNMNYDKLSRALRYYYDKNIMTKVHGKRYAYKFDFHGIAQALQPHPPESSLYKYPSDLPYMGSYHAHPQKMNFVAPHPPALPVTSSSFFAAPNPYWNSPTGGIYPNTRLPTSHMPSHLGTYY
Method in brief: as §1

ELF1 = ELF1 (Homo sapiens, UniProt P32519 1-619); settings: protein: recombinant; tags: N-terminal GST; dsDNA, one strand shown
Method in brief: as §1

EHF = target: T5, EHF (Homo sapiens, UniProt Q9NZC4 1-300); settings: protein: recombinant; tags: N-terminal GST; dsDNA, one strand shown
T5 sequence: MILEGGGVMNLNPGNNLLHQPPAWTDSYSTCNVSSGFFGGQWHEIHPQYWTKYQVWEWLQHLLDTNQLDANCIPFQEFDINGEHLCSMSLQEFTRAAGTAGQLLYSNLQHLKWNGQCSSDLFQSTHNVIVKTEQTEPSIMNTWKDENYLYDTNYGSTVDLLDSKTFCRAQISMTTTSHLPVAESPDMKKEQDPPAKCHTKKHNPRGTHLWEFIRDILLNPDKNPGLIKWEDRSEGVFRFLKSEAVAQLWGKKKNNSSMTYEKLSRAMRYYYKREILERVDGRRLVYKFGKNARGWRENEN
Method in brief: as §1

SPI1 = SPI1 (Homo sapiens, UniProt P17947 1-270); settings: protein: recombinant; tags: N-terminal GST; dsDNA, one strand shown
Method in brief: as §1

SPIB = SPIB (Homo sapiens, UniProt Q01892 1-262); settings: protein: recombinant; tags: N-terminal GST; dsDNA, one strand shown
Method in brief: as §1

ELK3 = target: T6, ELK3 (Homo sapiens, UniProt P41970 1-407); settings: protein: recombinant; tags: N-terminal GST; dsDNA, one strand shown
T6 sequence: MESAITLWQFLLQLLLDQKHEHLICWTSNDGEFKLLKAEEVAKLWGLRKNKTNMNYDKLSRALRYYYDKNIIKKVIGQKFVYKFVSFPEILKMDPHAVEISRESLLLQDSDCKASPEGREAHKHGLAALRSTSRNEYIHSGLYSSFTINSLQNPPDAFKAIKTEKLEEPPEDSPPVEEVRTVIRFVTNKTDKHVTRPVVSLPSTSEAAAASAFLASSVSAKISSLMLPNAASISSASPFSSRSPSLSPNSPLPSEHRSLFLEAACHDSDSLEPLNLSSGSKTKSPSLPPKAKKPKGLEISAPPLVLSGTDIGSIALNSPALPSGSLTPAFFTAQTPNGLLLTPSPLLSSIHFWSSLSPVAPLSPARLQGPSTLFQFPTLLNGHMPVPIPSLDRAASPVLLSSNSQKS
Method in brief: as §1

FEV = target: T7, FEV (Homo sapiens, UniProt Q99581 1-238); settings: protein: recombinant; tags: N-terminal GST; dsDNA, one strand shown
T7 sequence: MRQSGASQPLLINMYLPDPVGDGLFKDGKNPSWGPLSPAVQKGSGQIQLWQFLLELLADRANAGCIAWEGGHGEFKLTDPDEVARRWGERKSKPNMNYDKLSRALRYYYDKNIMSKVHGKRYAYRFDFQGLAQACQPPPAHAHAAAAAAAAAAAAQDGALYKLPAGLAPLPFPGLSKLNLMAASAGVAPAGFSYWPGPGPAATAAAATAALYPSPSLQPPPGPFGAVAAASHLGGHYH
Method in brief: as §1

ETV5 = ETV5 (Homo sapiens, UniProt P41161 1-510); settings: protein: recombinant; tags: N-terminal GST; dsDNA, one strand shown
Method in brief: as §1

HSF1 = HSF1 (Homo sapiens, UniProt Q00613 1-529); settings: protein: recombinant; tags: N-terminal GST; chain copies: 3; dsDNA, one strand shown
Method in brief: as §1

SPIC = target: T8, SPIC (Homo sapiens, UniProt Q8N5J4 1-248); settings: protein: recombinant; tags: N-terminal GST; dsDNA, one strand shown
T8 sequence: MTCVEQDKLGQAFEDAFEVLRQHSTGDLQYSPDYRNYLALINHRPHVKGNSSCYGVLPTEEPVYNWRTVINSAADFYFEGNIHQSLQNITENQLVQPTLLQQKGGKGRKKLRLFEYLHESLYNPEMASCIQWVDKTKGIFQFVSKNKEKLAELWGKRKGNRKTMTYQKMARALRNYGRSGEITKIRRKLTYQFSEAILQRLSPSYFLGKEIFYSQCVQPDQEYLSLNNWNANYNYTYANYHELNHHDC
Method in brief: as §1

ELF4 = ELF4 (Homo sapiens, UniProt Q99607 1-663); settings: protein: recombinant; tags: N-terminal GST; dsDNA, one strand shown
Method in brief: as §1

ELK4 = target: T9, ELK4 (Homo sapiens, UniProt P28324-2 1-405); settings: protein: recombinant; tags: N-terminal GST; dsDNA, one strand shown
T9 sequence: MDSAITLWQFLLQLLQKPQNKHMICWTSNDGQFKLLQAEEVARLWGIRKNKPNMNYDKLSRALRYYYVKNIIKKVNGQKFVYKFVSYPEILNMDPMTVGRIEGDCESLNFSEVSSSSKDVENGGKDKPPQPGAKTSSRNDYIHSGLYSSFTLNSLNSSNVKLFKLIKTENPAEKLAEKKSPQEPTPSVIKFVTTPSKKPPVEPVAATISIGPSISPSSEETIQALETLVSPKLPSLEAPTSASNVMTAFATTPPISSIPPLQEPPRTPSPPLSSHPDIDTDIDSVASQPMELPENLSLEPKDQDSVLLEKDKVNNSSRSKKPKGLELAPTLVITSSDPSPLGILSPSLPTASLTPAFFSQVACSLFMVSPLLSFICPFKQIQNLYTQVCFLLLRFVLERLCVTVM
Method in brief: as §1

ETV2 = target: T10, ETV2 (Homo sapiens, UniProt O00321 1-342); settings: protein: recombinant; tags: N-terminal GST; dsDNA, one strand shown
T10 sequence: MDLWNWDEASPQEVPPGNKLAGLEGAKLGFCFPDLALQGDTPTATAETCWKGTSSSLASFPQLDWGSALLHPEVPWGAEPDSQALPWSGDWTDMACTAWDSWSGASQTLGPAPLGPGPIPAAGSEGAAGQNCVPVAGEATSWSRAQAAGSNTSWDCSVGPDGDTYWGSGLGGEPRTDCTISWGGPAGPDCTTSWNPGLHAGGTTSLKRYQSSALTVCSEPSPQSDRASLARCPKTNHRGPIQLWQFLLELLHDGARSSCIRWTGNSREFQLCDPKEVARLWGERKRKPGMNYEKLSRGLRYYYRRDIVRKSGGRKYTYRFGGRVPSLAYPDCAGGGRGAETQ
Method in brief: as §1

ELF3 = target: T11, ELF3 (Homo sapiens, UniProt P78545 1-371); settings: protein: recombinant; tags: N-terminal GST; dsDNA, one strand shown
T11 sequence: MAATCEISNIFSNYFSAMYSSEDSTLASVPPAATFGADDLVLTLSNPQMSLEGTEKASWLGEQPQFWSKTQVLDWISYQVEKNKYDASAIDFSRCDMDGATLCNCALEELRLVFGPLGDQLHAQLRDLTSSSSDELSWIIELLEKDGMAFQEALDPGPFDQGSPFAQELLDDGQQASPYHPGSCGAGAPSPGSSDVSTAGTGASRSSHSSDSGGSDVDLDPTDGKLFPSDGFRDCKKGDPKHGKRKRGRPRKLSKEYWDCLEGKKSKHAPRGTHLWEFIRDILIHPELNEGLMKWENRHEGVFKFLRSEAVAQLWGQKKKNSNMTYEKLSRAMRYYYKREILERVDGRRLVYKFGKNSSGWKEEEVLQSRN
Method in brief: as §1

ETV1 = ETV1 (Homo sapiens, UniProt P50549 1-477); settings: protein: recombinant; tags: N-terminal GST; dsDNA, one strand shown
Method in brief: as §1

Chain of ETV1 (P50549 whole entry): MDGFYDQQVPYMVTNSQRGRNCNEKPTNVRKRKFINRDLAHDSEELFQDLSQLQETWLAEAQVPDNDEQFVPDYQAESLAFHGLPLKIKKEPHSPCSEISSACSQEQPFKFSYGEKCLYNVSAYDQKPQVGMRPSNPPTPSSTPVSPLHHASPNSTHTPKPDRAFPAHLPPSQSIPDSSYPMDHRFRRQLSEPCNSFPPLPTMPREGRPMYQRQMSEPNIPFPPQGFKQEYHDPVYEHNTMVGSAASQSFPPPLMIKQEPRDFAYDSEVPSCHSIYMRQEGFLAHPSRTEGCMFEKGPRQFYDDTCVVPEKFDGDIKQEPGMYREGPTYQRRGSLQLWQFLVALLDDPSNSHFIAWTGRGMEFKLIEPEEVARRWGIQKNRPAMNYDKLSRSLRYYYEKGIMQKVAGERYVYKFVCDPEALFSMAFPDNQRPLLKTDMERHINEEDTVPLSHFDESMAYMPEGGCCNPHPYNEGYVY
Chain of ELF4 (Q99607 whole entry): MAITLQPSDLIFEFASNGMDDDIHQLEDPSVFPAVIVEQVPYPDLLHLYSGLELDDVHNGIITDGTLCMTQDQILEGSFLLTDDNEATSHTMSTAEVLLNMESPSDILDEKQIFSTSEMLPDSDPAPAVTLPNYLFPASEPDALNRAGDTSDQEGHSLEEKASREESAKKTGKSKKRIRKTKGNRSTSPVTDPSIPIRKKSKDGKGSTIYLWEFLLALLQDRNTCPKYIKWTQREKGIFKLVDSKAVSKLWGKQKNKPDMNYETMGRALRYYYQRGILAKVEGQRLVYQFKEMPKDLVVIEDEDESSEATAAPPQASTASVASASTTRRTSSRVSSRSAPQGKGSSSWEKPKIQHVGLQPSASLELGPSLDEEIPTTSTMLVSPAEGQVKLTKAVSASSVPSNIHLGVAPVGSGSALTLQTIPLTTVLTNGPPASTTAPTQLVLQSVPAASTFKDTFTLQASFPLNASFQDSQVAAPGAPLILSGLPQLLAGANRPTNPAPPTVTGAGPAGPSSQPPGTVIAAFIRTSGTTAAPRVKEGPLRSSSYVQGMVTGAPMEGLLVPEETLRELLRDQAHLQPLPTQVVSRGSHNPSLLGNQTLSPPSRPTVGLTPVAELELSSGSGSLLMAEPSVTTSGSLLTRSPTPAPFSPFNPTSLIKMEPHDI
Chain of SPIB (Q01892 whole entry): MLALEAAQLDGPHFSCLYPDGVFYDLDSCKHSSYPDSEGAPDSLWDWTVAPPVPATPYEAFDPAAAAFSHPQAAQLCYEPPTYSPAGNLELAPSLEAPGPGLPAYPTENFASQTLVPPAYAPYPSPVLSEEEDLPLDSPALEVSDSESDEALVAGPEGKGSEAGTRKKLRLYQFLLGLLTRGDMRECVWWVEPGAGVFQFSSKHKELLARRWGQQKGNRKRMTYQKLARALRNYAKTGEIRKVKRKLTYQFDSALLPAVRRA
Chain of ETV5 (P41161 whole entry): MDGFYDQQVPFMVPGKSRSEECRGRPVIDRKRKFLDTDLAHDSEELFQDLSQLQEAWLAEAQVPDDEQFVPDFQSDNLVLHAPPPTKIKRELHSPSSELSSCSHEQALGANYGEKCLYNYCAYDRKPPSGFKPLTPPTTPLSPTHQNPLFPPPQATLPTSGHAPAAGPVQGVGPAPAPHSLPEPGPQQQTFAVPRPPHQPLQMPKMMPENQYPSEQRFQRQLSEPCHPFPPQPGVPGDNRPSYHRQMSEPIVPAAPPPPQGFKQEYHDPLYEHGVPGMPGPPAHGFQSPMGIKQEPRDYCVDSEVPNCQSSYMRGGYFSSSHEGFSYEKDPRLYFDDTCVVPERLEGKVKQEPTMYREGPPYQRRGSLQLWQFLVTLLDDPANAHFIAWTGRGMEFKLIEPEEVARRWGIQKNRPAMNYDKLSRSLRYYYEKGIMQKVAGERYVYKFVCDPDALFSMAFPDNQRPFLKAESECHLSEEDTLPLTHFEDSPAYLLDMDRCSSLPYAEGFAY
Chain of ELF1 (P32519 whole entry): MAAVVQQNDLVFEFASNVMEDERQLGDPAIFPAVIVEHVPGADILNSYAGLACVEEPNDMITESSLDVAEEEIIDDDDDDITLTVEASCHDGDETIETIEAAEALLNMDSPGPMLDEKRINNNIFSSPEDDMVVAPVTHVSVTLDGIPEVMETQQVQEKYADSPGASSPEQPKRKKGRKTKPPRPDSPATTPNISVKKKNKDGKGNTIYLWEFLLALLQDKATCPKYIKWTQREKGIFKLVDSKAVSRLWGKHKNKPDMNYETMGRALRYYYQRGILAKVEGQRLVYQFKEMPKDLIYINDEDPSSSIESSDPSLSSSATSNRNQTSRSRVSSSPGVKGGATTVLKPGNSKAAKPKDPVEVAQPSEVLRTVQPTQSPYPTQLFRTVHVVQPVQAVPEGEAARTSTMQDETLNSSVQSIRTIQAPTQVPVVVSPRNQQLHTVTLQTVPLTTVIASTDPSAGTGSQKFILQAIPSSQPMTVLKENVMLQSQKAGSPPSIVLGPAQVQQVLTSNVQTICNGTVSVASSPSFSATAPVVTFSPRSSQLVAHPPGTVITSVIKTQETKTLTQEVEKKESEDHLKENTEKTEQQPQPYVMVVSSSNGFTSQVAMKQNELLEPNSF
Chain of HSF1 (Q00613 whole entry): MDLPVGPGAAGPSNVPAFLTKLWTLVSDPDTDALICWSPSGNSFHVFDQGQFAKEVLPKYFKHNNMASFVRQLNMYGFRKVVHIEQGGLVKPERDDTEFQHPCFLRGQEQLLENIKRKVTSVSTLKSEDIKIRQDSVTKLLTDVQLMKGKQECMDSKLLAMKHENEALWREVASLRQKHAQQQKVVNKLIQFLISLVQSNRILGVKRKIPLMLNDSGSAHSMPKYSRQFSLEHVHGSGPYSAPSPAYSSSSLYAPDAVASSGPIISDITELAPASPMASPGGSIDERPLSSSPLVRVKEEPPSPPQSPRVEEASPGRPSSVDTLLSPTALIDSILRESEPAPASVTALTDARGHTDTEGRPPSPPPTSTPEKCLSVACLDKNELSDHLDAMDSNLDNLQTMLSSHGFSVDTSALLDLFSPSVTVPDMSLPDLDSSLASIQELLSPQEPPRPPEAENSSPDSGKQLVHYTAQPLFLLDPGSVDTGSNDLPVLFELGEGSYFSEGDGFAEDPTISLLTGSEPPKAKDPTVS

In the case of ATGTGG, the binding signal (FLI1) is reported as 1.08 fold enrichment (6-mer frequency, TF over GST control), the binding signal (ELK1) is reported as 1.05 fold enrichment (6-mer frequency, TF over GST control) and the binding signal (GABPA) is reported as 1.11 fold enrichment (6-mer frequency, TF over GST control). For the same sequence, the binding signal (ERG) was 1.21 fold enrichment (6-mer frequency, TF over GST control), the binding signal (ELF1) was 1.18 fold enrichment (6-mer frequency, TF over GST control) and the binding signal (EHF) was 1.23 fold enrichment (6-mer frequency, TF over GST control). For the same sequence, the binding signal (SPI1) was 1.02 fold enrichment (6-mer frequency, TF over GST control), the binding signal (SPIB) was 1.31 fold enrichment (6-mer frequency, TF over GST control) and the binding signal (ELK3) was 1.1 fold enrichment (6-mer frequency, TF over GST control). For the same sequence, the binding signal (FEV) was 1.2 fold enrichment (6-mer frequency, TF over GST control), the binding signal (ETV5) was 1.09 fold enrichment (6-mer frequency, TF over GST control) and the binding signal (HSF1) was 1.04 fold enrichment (6-mer frequency, TF over GST control). The binding signal (SPIC) was 1.18 fold enrichment (6-mer frequency, TF over GST control), the binding signal (ELF4) was 1.15 fold enrichment (6-mer frequency, TF over GST control) and the binding signal (ELK4) was 1.27 fold enrichment (6-mer frequency, TF over GST control). For the same sequence, the binding signal (ETV2) was 1.28 fold enrichment (6-mer frequency, TF over GST control), the binding signal (ELF3) was 1.26 fold enrichment (6-mer frequency, TF over GST control) and the binding signal (ETV1) was 1.12 fold enrichment (6-mer frequency, TF over GST control).
